According to PubChem BioAssay:
Inconclusive results are not listed. The source made the active and inactive calls. Cut-off read from the data, not from the text of the source: active = fluorescence slope change above about 50%; inconclusive = mostly about 31% to 49%; inactive = weaker than that.

biological target: ATP-dependent translocase ABCB1 (Homo sapiens) (UniProt P08183); assay: MDR1 (ABCB1) efflux transporter inhibition, cell-based (AID 377); settings: MDR1-expressing cells, fluorescent substrate accumulation slope; stronger effect = higher value; concentration not given here
Sequence (P08183 whole entry, looked up): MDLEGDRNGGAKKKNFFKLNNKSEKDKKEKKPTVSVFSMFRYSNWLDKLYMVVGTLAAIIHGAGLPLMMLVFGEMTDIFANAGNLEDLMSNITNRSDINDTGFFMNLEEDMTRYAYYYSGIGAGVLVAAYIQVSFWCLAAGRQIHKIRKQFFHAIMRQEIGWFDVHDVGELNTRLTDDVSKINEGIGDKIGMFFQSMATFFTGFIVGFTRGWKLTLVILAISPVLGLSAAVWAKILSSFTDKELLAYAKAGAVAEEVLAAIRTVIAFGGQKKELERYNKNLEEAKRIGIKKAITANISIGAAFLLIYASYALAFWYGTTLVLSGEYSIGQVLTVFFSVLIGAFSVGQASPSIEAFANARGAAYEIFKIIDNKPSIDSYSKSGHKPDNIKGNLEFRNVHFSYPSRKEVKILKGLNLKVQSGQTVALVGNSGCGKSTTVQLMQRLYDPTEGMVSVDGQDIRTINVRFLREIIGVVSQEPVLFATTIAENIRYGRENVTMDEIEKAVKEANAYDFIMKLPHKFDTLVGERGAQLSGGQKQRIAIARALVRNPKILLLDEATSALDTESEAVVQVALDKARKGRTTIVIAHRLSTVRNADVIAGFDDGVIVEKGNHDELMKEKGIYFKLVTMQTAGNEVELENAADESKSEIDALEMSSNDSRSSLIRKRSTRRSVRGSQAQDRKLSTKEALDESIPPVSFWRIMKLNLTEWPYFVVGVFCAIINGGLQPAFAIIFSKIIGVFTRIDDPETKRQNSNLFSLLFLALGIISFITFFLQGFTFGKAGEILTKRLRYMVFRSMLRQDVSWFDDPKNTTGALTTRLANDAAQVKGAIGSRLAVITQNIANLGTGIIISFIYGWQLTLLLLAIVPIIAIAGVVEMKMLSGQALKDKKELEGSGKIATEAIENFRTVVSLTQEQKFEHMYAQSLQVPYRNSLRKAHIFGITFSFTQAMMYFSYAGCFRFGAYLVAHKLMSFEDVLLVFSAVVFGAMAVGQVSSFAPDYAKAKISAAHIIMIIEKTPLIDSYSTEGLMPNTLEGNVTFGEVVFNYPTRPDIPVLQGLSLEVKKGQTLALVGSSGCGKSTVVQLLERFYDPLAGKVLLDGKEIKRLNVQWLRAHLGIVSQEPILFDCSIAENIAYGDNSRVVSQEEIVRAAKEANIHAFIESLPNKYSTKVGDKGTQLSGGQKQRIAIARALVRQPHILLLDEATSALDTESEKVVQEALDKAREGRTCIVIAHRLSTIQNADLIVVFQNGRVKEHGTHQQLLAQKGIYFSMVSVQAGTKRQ

SMILES	fluorescence slope change
NCCCCN=C(N)N	53.1% (active)
N[C@@H](Cc1cc(I)c(Oc2ccc(O)c(I)c2)c(I)c1)C(=O)O	18.7% (inactive)
Cc1cc(C(C)(C)CC(C)(C)C)ccc1OCCOCC[N+](C)(C)Cc1ccccc1	152% (active)
CC(CN(C)C)CN1c2ccccc2Sc2ccccc21 (stereo unspecified)	102% (active)
CC(C(=O)O)c1ccc(N2Cc3ccccc3C2=O)cc1 (stereo unspecified)	85.5% (active)
CN1CCc2c(c3ccccc3n2Cc2ccccc2)C1	70.9% (active)
COc1cc2c(cc1OC)-c1cc3ccc(OC)c(OC)c3c[n+]1CC2	29.3% (inactive)
NC(N)=NCCCCN=C(N)N	59.6% (active)
CN(C)CCOC(c1ccccc1)c1ccccc1 (tested in a mixture with another compound)	130% (active)
Oc1cc(O)c2c(c1)O[C@H](c1ccc(O)c(O)c1)[C@@H](O)C2	16.4% (inactive)
COc1cc(S(C)=O)ccc1-c1nc2ncccc2[nH]1 (stereo unspecified)	5% (inactive)

test system: not listed separately; assay: polyglutamine-triggered caspase-3 activation inhibitors, cell-based (AID 1583); settings: polyglutamine-induced caspase-3 activation, cell assay; stronger effect = higher value;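 tested at 10 µM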

SMILES	inhibition
NC(=O)c1ccc[n+]([C@@H]2O[C@H](COP(=O)([O-])OP(=O)(O)OC[C@H]3O[C@@H](n4cnc5c(N)ncnc54)[C@H](O)[C@@H]3O)[C@@H](O)[C@H]2O)c1	7.61%
Cn1c(=O)[nH]c2ncn(C)c2c1=O	15.7%
Cc1cc(C(C)(C)CC(C)(C)C)ccc1OCCOCC[N+](C)(C)Cc1ccccc1	-7.8%
Cn1c(=O)c2[nH]c(C3CCCC3)nc2n(C)c1=O	24.6%
CC(=O)N1CCN(c2ccc(OCC3CO[C@](Cn4ccnc4)(c4ccc(Cl)cc4Cl)O3)cc2)CC1 (stereo partly specified)	-4.16%
CN[C@H](CC(=O)O)C(=O)O	0.95%
CN1CCc2cccc3c2C1Cc1ccc(O)c(O)c1-3 (stereo unspecified)	1.43%
COc1c2ccoc2cc2oc(=O)ccc12	-19.8%
C=C1c2c(Cl)ccc(O)c2C(O)=C2C(=O)[C@]3(O)C(O)=C(C(N)=O)C(=O)[C@@H](N(C)C)[C@@H]3[C@@H](O)[C@H]12	-20.8%
CC(CN(C)C)CN1c2ccccc2Sc2ccccc21 (stereo unspecified)	-4.15%
CC(C(=O)O)c1ccc(N2Cc3ccccc3C2=O)cc1 (stereo unspecified)	-2.1%
O=c1cc(-c2ccccc2)oc2c(O)c(O)ccc12	17.3%
CN1CCc2c(c3ccccc3n2Cc2ccccc2)C1	13.5%
NC(N)=NCCCCN=C(N)N	0.26%
NCCCCN	-6.18%
Cc1cc(/C=C/c2ccc3cc(N(C)C)ccc3[n+]2C)c(C)n1-c1ccccc1	21.2%
NCCSSCCN	34.8%
CC1(C)S[C@@H]2[C@H](NC(=O)Cc3ccccc3)C(=O)N2[C@H]1C(=O)O	18.9%
CN(C)CCOC(c1ccccc1)c1ccccc1 (tested in a mixture with another compound)	13%
Oc1cc(O)c2c(c1)O[C@H](c1ccc(O)c(O)c1)[C@@H](O)C2	23.8%
C1N2CN3CN1CN(C2)C3	10.1%
COc1cc(S(C)=O)ccc1-c1nc2ncccc2[nH]1 (stereo unspecified)	23%
NCCCS(=O)(=O)O	-8.14%
COC(=O)[C@H]1[C@H]2C[C@H]3c4[nH]c5ccccc5c4CCN3C[C@H]2CC[C@@H]1O	-11.7%
C[N+](C)(C)CC(O)CC(=O)O (stereo unspecified)	0.15%

test system: not listed separately; assay: suppressors of polyQ aggregation in yeast, 75Q-TubU reporter (AID 1593); settings: Yeast 75Q polyglutamine aggregation reporter

SMILES	score
NC(=O)c1ccc[n+]([C@@H]2O[C@H](COP(=O)([O-])OP(=O)(O)OC[C@H]3O[C@@H](n4cnc5c(N)ncnc54)[C@H](O)[C@@H]3O)[C@@H](O)[C@H]2O)c1	1.51
Cn1c(=O)[nH]c2ncn(C)c2c1=O	1.32
Cc1cc(C(C)(C)CC(C)(C)C)ccc1OCCOCC[N+](C)(C)Cc1ccccc1	-0.1
Cn1c(=O)c2[nH]c(C3CCCC3)nc2n(C)c1=O	1.3
CC(=O)N1CCN(c2ccc(OCC3CO[C@](Cn4ccnc4)(c4ccc(Cl)cc4Cl)O3)cc2)CC1 (stereo partly specified)	0.15
CN[C@H](CC(=O)O)C(=O)O	1.4
CN1CCc2cccc3c2C1Cc1ccc(O)c(O)c1-3 (stereo unspecified)	0.79
COc1c2ccoc2cc2oc(=O)ccc12	1.02
C=C1c2c(Cl)ccc(O)c2C(O)=C2C(=O)[C@]3(O)C(O)=C(C(N)=O)C(=O)[C@@H](N(C)C)[C@@H]3[C@@H](O)[C@H]12	0.46
CC(CN(C)C)CN1c2ccccc2Sc2ccccc21 (stereo unspecified)	1.25
CC(C(=O)O)c1ccc(N2Cc3ccccc3C2=O)cc1 (stereo unspecified)	0.89
O=c1cc(-c2ccccc2)oc2c(O)c(O)ccc12	0.23
CN1CCc2c(c3ccccc3n2Cc2ccccc2)C1	1.36
NC(N)=NCCCCN=C(N)N	1.07
NCCCCN	1.21
Cc1cc(/C=C/c2ccc3cc(N(C)C)ccc3[n+]2C)c(C)n1-c1ccccc1	-2.18
NCCSSCCN	1.31
CC1(C)S[C@@H]2[C@H](NC(=O)Cc3ccccc3)C(=O)N2[C@H]1C(=O)O	1.32
CN(C)CCOC(c1ccccc1)c1ccccc1 (tested in a mixture with another compound)	1.21
Oc1cc(O)c2c(c1)O[C@H](c1ccc(O)c(O)c1)[C@@H](O)C2	1.24
C1N2CN3CN1CN(C2)C3	0.91
COc1cc(S(C)=O)ccc1-c1nc2ncccc2[nH]1 (stereo unspecified)	1.52
NCCCS(=O)(=O)O	1.19
COC(=O)[C@H]1[C@H]2C[C@H]3c4[nH]c5ccccc5c4CCN3C[C@H]2CC[C@@H]1O	2.01
C[N+](C)(C)CC(O)CC(=O)O (stereo unspecified)	1.34
